Results filed as inconclusive are left out. Active and inactive are the calls of the source. Calls follow the shape of the dose curve; as a rule, active = well fitted inhibition curve with a large enough effect; inconclusive = small, poorly fitted or top-dose-only effect; inactive = flat fitted curve, though single readings scatter.
Assays:
Assay in all cases: qHTS profiling for inhibitors of Plasmodium falciparum proliferation (AID 504749); also: nearly all actives have a fitted effect of over 60% in size
Details in all cases: P. falciparum in erythrocytes, SYBR Green DNA, 72 h; series mostly up to 28.7 µM
CP211 = test system: CP211
Procedure, shortened: (§1)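 Fluorescence of SYBR Green-bound parasite DNA, read at 485/535 nm, served as the growth measure. Infected erythrocytes were cultured with compound 72 h; artemisinin (0.29 uM) and DMSO wells defined the normalization range.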

CP215 = test system: CP215
Procedure, shortened: as §1

CP217 = test system: CP217
Procedure, shortened: as §1

CP237 = test system: CP237
Procedure, shortened: as §1

CP238 = test system: CP238
Procedure, shortened: as §1

CP247 = test system: CP247
Procedure, shortened: as §1

CP250 = test system: CP250
Procedure, shortened: as §1

CP252 = test system: CP252
Procedure, shortened: as §1

CP256 = test system: CP256
Procedure, shortened: as §1

CP260 = test system: CP260
Procedure, shortened: as §1

CP262 = test system: CP262
Procedure, shortened: as §1

CP265 = test system: CP265
Procedure, shortened: as §1

CP266 = test system: CP266
Procedure, shortened: as §1

CP268 = test system: CP268
Procedure, shortened: as §1

CP269 = test system: CP269
Procedure, shortened: as §1

CP286 = test system: CP286
Procedure, shortened: as §1

CP291 = test system: CP291
Procedure, shortened: as §1

CP297 = test system: CP297
Procedure, shortened: as §1

CP305 = test system: CP305
Procedure, shortened: as §1

CP315 = test system: CP315
Procedure, shortened: as §1

Measured: Potency
Potency is read from the fitted curve at half-maximal effect.

Nc1ncnc2nc[nH]c12
inactive: all assays above

CCCCCCCCCCCCCCCC[n+]1ccccc1
active: CP211 6.75 µM | CP215 13.5 µM | CP217 5.62 µM | CP237 7.94 µM | CP238 7.08 µM | CP247 5.62 µM | CP250 6.31 µM | CP252 6.31 µM | CP256 8.91 µM | CP260 3.98 µM | CP262 3.38 µM | CP265 8.91 µM | CP266 13.5 µM | CP268 9.53 µM | CP269 5.36 µM | CP286 2.51 µM | CP291 6.01 µM | CP297 5.36 µM | CP305 6.75 µM

CN1CCC(Nc2ncc3ncnc(Nc4ccc(F)c(Cl)c4)c3n2)CC1
inactive: CP262 | CP315
active: CP217 11.2 µM | CP252 7.94 µM | CP286 11.2 µM | CP291 15.1 µM

Nc1c2ccccc2nc2ccccc12
active: CP237 8.91 µM | CP238 10 µM | CP247 10 µM | CP252 10 µM | CP256 11.2 µM | CP260 7.94 µM | CP266 13.5 µM | CP268 13.5 µM | CP269 13.5 µM | CP286 5.01 µM
inactive: CP262

O=C(Nc1ccc(Cl)cc1)Nc1ccc(Cl)c(Cl)c1
inactive: CP315
active: CP211 6.01 µM | CP215 6.75 µM | CP217 2.24 µM | CP237 2 µM | CP238 3.55 µM | CP247 3.98 µM | CP250 3.16 µM | CP252 3.55 µM | CP256 2.24 µM | CP260 2 µM | CP262 5.36 µM | CP265 3.55 µM | CP266 8.49 µM | CP268 4.26 µM | CP269 6.01 µM | CP286 2.24 µM | CP291 4.78 µM | CP297 7.57 µM | CP305 4.78 µM

Nc1ccc2cc3ccc(N)cc3nc2c1
active: CP237 12.6 µM | CP260 8.91 µM | CP286 3.55 µM
inactive: CP262

CN1CCCN(C(c2ccccc2)c2ccc(Cl)cc2)CC1 (stereo not drawn)
inactive: CP262 | CP315
active: CP217 14.1 µM | CP237 11.2 µM | CP247 11.2 µM | CP250 12.6 µM | CP256 10 µM | CP260 10 µM | CP265 5.01 µM | CP286 11.2 µM

O=[N+]([O-])c1ccc(O)c2ncccc12
active: CP247 11.2 µM | CP252 8.91 µM | CP262 12 µM

CC(NCCC(c1ccccc1)c1ccccc1)c1ccccc1 (stereo not drawn)
inactive: CP262
active: CP217 8.91 µM | CP237 10 µM | CP247 7.94 µM | CP252 10 µM | CP256 12.6 µM | CP260 10 µM | CP268 13.5 µM | CP269 16.9 µM | CP286 3.98 µM | CP291 13.5 µM | CP305 13.5 µM

CCCCCCCCCCCCCCCC[N+](C)(C)Cc1ccccc1
active: CP211 10.7 µM | CP215 9.53 µM | CP217 3.16 µM | CP237 3.55 µM | CP238 0.891 µM | CP247 2.24 µM | CP250 2.51 µM | CP252 3.16 µM | CP256 3.98 µM | CP260 2 µM | CP262 4.78 µM | CP265 3.98 µM | CP266 9.53 µM | CP268 12 µM | CP269 7.57 µM | CP286 2.82 µM | CP291 15.1 µM | CP297 13.5 µM

CCCCCCCCCCCCCC[N+](C)(C)C
active: CP211 6.01 µM | CP215 8.49 µM | CP217 8.91 µM | CP237 5.01 µM | CP238 3.98 µM | CP247 3.98 µM | CP250 5.62 µM | CP252 7.08 µM | CP256 7.94 µM | CP260 3.98 µM | CP262 4.78 µM | CP265 8.91 µM | CP266 10.7 µM | CP268 8.49 µM | CP269 5.36 µM | CP286 2.51 µM | CP291 4.78 µM | CP297 10.7 µM | CP305 5.36 µM | CP315 5.36 µM

O=S(=O)(O)c1ccc2nc(-c3ccccc3)[nH]c2c1
inactive: all assays above

Reference: PubChem BioAssay (NCATS)
